Shown are actives, neighbours in structure and some others; about 3.2% of the full set was active somewhere.
AmpC inh detg: qHTS Inhibitors of AmpC Beta-Lactamase (assay with detergent). P00811. AmpC hydrolysis of nitrocefin, absorbance 480 nm, 0.01% Triton. Potency, µM (series often up to 114 µM), for inactives: at the top dose activity change, negative = inhibition, hits mostly inhibitors. actives 0.041% (n = 370,000);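 also: 0% = no-compound wells and -100% = no-enzyme wells; nearly all actives have a fitted effect of over 25% in size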
Target sequence (P00811 whole entry, looked up): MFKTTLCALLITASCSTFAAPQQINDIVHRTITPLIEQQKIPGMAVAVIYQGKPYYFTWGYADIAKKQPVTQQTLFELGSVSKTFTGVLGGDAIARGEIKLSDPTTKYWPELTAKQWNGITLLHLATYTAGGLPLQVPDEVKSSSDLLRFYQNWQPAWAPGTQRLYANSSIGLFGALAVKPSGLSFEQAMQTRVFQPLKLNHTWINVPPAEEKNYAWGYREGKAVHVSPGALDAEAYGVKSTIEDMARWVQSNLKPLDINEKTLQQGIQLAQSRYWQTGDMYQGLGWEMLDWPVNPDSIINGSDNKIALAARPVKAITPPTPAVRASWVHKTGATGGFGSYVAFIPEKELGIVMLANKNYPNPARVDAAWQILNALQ
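AmpC (5.3 nM in the dispensed reagent) in 20 mM phosphate pH 7.0 with 0.01% (detergent screen) or 0.0001% Triton X-100 was preincubated with compounds for 15 min at room temperature. Nitrocefin was then added from an 800 uM solution, and hydrolysis was followed at 480 nm.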
RE007 growth inh: qHTS Assay for Inhibitors of the HIV-1 protein Vpr | S. pombe RE007 Vpr strain, BacTiter-Glo ATP luminescence, 24 h | Potency, µM (doses to about 92.2 µM), for the others: top-dose activity change, negative = less growth, hits mostly inhibitors | actives 0.21% (n = 360,000) | AID 651644, 2012; active = well fitted falling curve with a large enough effect; inconclusive = small, poorly fitted or top-dose-only effect; inactive = no such curve, though single readings can be large or run the other way; also: nearly all actives have a fitted effect of over 50% in size
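Fission yeast RE007 carrying one integrated HIV-1 vpr copy, seeded at OD 0.01 in PMG+AL medium with 23 nL pinned compound. Grown 24 h at 30 degrees; viability read by BacTiter-Glo luminescence after 5 min.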
Sm TGR inh: qHTS Assay for the Inhibitors of Schistosoma Mansoni Peroxiredoxins; AID 485364, 2010; actives 3% (n = 360,000); Potency, µM (series often up to 114 µM), without a hit: at the highest dose activity change, negative = inhibition, most hits filed as inhibitors; purified TGR, DTNB reduction, TNB absorbance 405 nm; also: nearly all actives have a fitted effect of over 60% in size
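First, TGR (20 nM dispensed) and NADPH were mixed with compound. Second, a 15 min room-temperature incubation followed. Third, further NADPH and then DTNB were added to start the reaction. Finally, TNB absorbance was monitored kinetically.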
AMA1 RON2 block: qHTS for Inhibitors of AMA1-RON; Towards Development of Antimalarial Drug Lead: Primary Screen | Plasmodium falciparum AMA1 (3D7) - RON2 peptide interaction | AlphaScreen AMA1-biotinylated RON2 peptide binding | Potency, µM (titrated, usually from 58.2 µM), for inactives: at the top dose activity change, negative = inhibition, most hits filed as inhibitors | actives 0.2% (n = 360,000);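 also: 0% = vehicle wells and -100% = peptide control; nearly all actives have a fitted effect of over 45% in size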
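AMA1 (3D7) with his tag at 25 nM final met compounds first, then biotinylated RON2 peptide at 25 nM; detection used donor plus acceptor beads, 10 µg/mL apiece, read by AlphaScreen after 30 min at room temperature.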
AmpC no deterg: qHTS Inhibitors of AmpC Beta-Lactamase (assay without detergent) | P00811 | AmpC nitrocefin hydrolysis, absorbance 480 nm, 0.0001% Triton | Potency, µM (titrated, usually from 57.1 µM), inactives show at the top dose activity change, negative = inhibition, most hits filed as inhibitors | actives 0.52% (n = 330,000) | AID 485341, 2010;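 also: plate controls were no compound for no effect and no enzyme for full effect; nearly all actives have a fitted effect of over 20% in size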
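20 mM phosphate pH 7.0 + 0.01% (detergent screen) or 0.0001% Triton X-100; 5.3 nM AmpC reagent; cpd preinc 15 min RT; nitrocefin (800 uM stock) to start; A480 q20 s × 4 min; Activity was normalised to no-enzyme and no-compound control wells.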
The depositor's hits bear a star; ? = inconclusive; / = no result shown; [ ] = another dose, or the depositor's remark. Unless noted, calls follow the shape of the dose curve; as a rule, active = well fitted curve in the direction sought with a large enough effect; inconclusive = small, poorly fitted or top-dose-only effect, or another doubt; inactive = no such curve, though single readings can be large; an effect the other way counts as inactive or inconclusive. Unless noted, % is scaled to controls: 0 for no effect and ±100 for the full control effect; potency is read from the fitted curve at half-maximal effect.

SMILES | AmpC inh detg | RE007 growth inh | Sm TGR inh | AMA1 RON2 block | AmpC no deterg
O=C(N[C@@H](Cc1ccc(O)cc1)C(=O)O)c1cccnc1 | -3.2% | 0.6% | 50.1µM* | -3.5% | -16.0%
O=C1C2C3C=CC(C3)C2C(=O)N1CNc1ccc(O)cc1 (centres undefined) | -10.6% | / | 44.7µM* | / | -36.9%
CCOC(=O)Cn1c(=N)n(Cc2ccc(C(C)(C)C)cc2)c2ccccc21 | 12.0% | / | 8.2% | / | /
O=C(CSc1ccc2nnc(-c3ccccn3)n2n1)NCc1ccco1 | 1.2% | 9.4% | 39.8µM* | 32.2% | -13.4%
COc1ccc(S(=O)(=O)N2CCN(S(=O)(=O)c3ccc(OC)cc3)CC2)cc1 | -0.2% | / | -9.4% | / | -9.7%
O=C(Nc1ccccn1)c1csc2c1CCCC2 | -9.9% | ? | / | -15.0% | -22.8%
COc1ccc(N2CCN(S(=O)(=O)c3ccc4c(c3)NC(=O)CC(=O)N4)CC2)cc1 | 2.5% | -7.2% | 11.2µM* | 5.9% | -13.5%
COCCn1c(N/N=C(C)/C=C/c2ccccc2)nc2c1c(=O)[nH]c(=O)n2C | -5.9% | / | 25.1µM* | / | 28.7%
CCCN(CC1CC1)C(=O)CSc1nnc(-c2ccco2)n1N | 5.3% | / | 50.1µM* | / | -12.7%
COC(=O)C1=C(C)N(Cc2cccnc2)C(=O)/C1=C\c1sccc1C | 0.3% | -20.7% | -9.1% | ? | 153.4%
COc1ccc(C2(CNC(C)=O)CCCC2)cc1OC | 1.2% | 0.6% | 49.1% | 13.7% | -3.5%
CCOc1ccc(-n2c(SCC(=O)NCc3ccco3)nnc2-c2c[nH]c3ccccc23)cc1 | ? | 8.1% | -11.0% | -1.3% | 1.41µM*
N#Cc1c(NC(=O)CSc2nnc(-c3ccncc3)n2CC2CCCO2)sc2c1CCCC2 (centres undefined) | ? | 0.6% | -0.1% | -6.7% | 155.2%
CCCCS(=O)(=O)c1oc(-c2ccc(F)cc2)nc1S(=O)(=O)c1ccc(C)cc1 | -1.3% | / | 3.16µM* | / | /
O=S(=O)(c1ccccc1)c1nc(-c2ccco2)oc1N1CCCCC1 | -1.7% | 9.6% | 44.7µM* | 2.4% | -16.9%
CCOc1ccc(CNC(=O)CS(=O)(=O)c2cccc3nsnc23)cc1 | 0.4% | / | -16.8% | / | /
CCc1nn(CC(=O)NCCc2ccc(Cl)cc2)c(=O)c2cc3ccccc3n12 | -6.4% | / | -0.2% | / | /
O=C(Nc1nc(-c2cccs2)cs1)c1ccc(Cl)cc1 | 6.1% | ? | 5.1% | -4.4% | 28.2µM*
CC(=O)Cc1nsc(NC(=O)c2ccc(COc3ccccc3)o2)n1 | 1.3% | 6.3% | 44.7µM* | 5.6% | -29.4%
COc1ccc(S(=O)(=O)N2CCCCCC2)cc1NC(=O)CN1C(=O)NC(C)(c2ccccc2)C1=O (centres undefined) | -13.8% | -6.9% | 35.5µM* | 3.3% | -6.2%
COc1ccc(CNC(=O)/C=C/c2ccco2)cc1OC | 1.1% | 1.7% | 3.16µM* | -3.5% | -11.2%
C=CCc1cc(C)ccc1OCCCC(C(=O)OCC)C(=O)OCC | 3.2% | 3.3% | 2.1% | 100.7% | 0.3%
COc1cccc(CNC(=O)Cn2ncn3nc(-c4cccs4)cc3c2=O)c1 | -9.9% | / | -5.8% | / | /
O=C(Nc1ccccc1N1CCCC1)c1ccc(Br)o1 | 0.7% | 15.0% | -27.5% | -15.5% | -19.6%
O=C(C1=C[C@@H]2[C@H]3C(=O)N(c4ccccc4)C(=O)[C@H]3[C@@H](C(=O)c3ccc(Cl)cc3)N2C=C1)c1ccccc1 | -0.8% | / | 14.1µM* | / | -20.4%
SMILES | AmpC inh detg | RE007 growth inh | Sm TGR inh | AMA1 RON2 block | AmpC no deterg
COc1ccc(NC(=O)CC(c2ccccc2)c2ccco2)cc1 (centres undefined) | -1.7% | 17.9% | 39.8µM* | -2.1% | -58.8%
S=c1[nH]nc(COc2ccccc2)n1/N=C/C=C/c1ccco1 | -1.4% | 20.0% | 12.6µM* | 45.0% | 15.8µM*
COc1ccc(NC(=O)C(C)(C)Oc2ccc(Cl)cc2)cn1 | 3.1% | -14.3% | 1.3% | 2.2%[11.6 µM] | -10.4%
COc1ccc(-c2c3c(=O)n(C)c(=O)n(C)c3cn2Cc2ccccn2)cc1 | -14.8% | 14.6% | 28.2µM* | 54.9% | 7.2%
COc1ccccc1N1CCN(C(=O)c2ccc3nc[nH]c3c2)CC1 | ? | 0.0% | -1.3% | 1.6% | -17.1%
Cc1ccc(NC(=O)CN(C)S(=O)(=O)c2cccc3nsnc23)cc1 | -1.1% | -4.6% | 6.2% | 5.6% | 0.159µM*
CCCCCC(=O)Nc1cccc(C2=NOC3(C2)C[C@H](C(N)=O)N(C(=O)CC#N)C3)c1 (some centres undefined) | -4.9% | / | -0.2% | / | -0.4%
